Measurements published in PubChem BioAssay.
Active and inactive are the calls of the source.

Test system: Wnt5a (protein binding on small-molecule microarray)
Assay: Wnt5a binders on small-molecule microarray, primary screen, biophysical, 635/667 nm fluorescence (AID 1142);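 note: fluorescence read at 667 nm with signal to noise per printed feature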
Details: 635 nm fluorescence, higher = more signal

SMILES	composite z-score
COc1ccc(C(=O)Nc2cccc(CN3C(=O)[C@]4(O[C@H](CCn5cc([C@H](O)c6ccccc6)nn5)[C@@H]([Si](C)(C)c5ccc(OC)cc5)[C@@H]4C)c4ccccc43)c2)cc1	0.194
COCCOC(=O)N1C(=O)[C@@]2(c3cc(C#CC4=CCCCC4)ccc31)[C@H](C(=O)N1CCCCCCC1)[C@H]1C(=O)O[C@H](c3ccccc3)[C@H](c3ccccc3)N1[C@@H]2c1ccc(OCCO)cc1	0.636
C=C(CCCC)/C(=C/C[C@H](OC(C)=O)c1ccc(OCCO)cc1)c1cc(C(=O)OC)ccc1OC	0.613
COc1ccc([Si](C)(C)[C@H]2[C@H](CC(=O)N3CCC[C@H]3CO)O[C@@]3(C(=O)N(Cc4ccc(N5CCC5=O)cc4)c4ccccc43)[C@@H]2C)cc1	0.699
[N-]=[N+]=NCc1ccccc1[C@@H]1OC(c2ccc(OCCCO)cc2)=N[C@]1(Cc1ccccc1N=[N+]=[N-])C(=O)NCCN1CCOCC1	0.959
O=C1C[C@@](C(=O)NCC(F)(F)F)(c2ccc([N+](=O)[O-])cc2)[C@@H](c2ccc(CO)cc2)N1CC12CC3CC(CC(C3)C1)C2	0.988

Test system: not listed separately
Assay: cell viability in Huh7 cells, primary screen, cytotoxicity control for HCV replication inhibitor project, CellTiter-Glo luminescence, basal, 48 h (AID 1143);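 note: Huh7 hepatoma cells carrying a hepatitis C replication reporter with no stimulus; test concentration not given here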
Details: Huh7 HCV replicon, higher = more signal, called active from +8 up or from −8 down

SMILES	z-score
C=CCC(OC(C)=O)[C@@H]1[C@@H](N(Cc2cc3ccccc3o2)C(=O)c2ccc(-c3ccccc3)cc2)c2cc(OCCCO)ccc2N1C(=O)Cc1ccc(OC)cc1 (stereo partly specified)	0.0567 (inactive)
COCC(=C=CC[C@@H](O)c1ccc(OCCO)cc1)CCO	-0.258 (inactive)
CC(C)(C)OC(=O)CC[C@]12N=C(c3ccc(OCCCO)cc3)O[C@H]1c1ccccc1N(Cc1ccccc1)C2=O	-3.76 (inactive)
O=C1OCCC/C=C\[C@H]2OC34C=CCN(c5ccc6ccccc6c5)C(=O)[C@H]3N(CCCO)C(=O)[C@@H]4C12 (stereo partly specified)	0.187 (inactive)
C=C/C=C/[C@@H]1C(=C)CN([C@@H](Cc2ccccc2)C(=O)OC)[C@H]1[C@@H](O)Cc1ccccc1	-0.342 (inactive)
O=C1NC(=O)C2C1C=CC(C(O)c1ccccn1)N2Nc1ccc(Cl)cc1Cl (stereo unspecified)	0.203 (inactive)
CC(C)C[C@@H]1NC(=O)CNC(=O)[C@@]23C(=O)N[C@@H](Cc4ccccc4)C2[C@H](C)[C@@]2(C)O[C@H]2C3/C=C/C/C=C\CNC1=O (stereo partly specified)	0.0431 (inactive)
CCOC(=O)C1=C[C@@H](c2ccccc2)N(S(=O)(=O)c2ccc(C)cc2)[C@H]1c1ccccc1	-1.91 (inactive)
[N-]=[N+]=NCc1ccccc1C[C@]1(C(=O)N2CCOCC2)COC(c2ccc(OCCCO)cc2)=N1	-3.07 (inactive)
COCCOC(=O)N1C(=O)[C@@]2(c3cc(C#Cc4ccc(OC)cc4)ccc31)[C@H](C(=O)NC[C@H](O)c1ccccc1)[C@H]1C(=O)O[C@H](c3ccccc3)[C@H](c3ccccc3)N1[C@@H]2c1ccc(OCCO)cc1	-5.48 (inactive)
COCCOC(=O)N1C(=O)[C@@]2(c3cc(C#CCC(C(=O)OC)C(=O)OC)ccc31)[C@H](c1ccc(OCCO)cc1)N1[C@H](c3ccccc3)[C@H](c3ccccc3)OC(=O)[C@H]1[C@@H]2C(=O)Nc1nc2ccccc2s1	-1.79 (inactive)
COCCOC(=O)N1C(=O)[C@@]2(c3cc(C#CCNC(N)=O)ccc31)[C@H](c1ccc(O)cc1)N1[C@H](c3ccccc3)[C@H](c3ccccc3)OC(=O)[C@H]1[C@@H]2C(=O)N1CCN(c2ncccn2)CC1	0.259 (inactive)
COc1cc(C(O)C2C=CC3C(=O)N(Cc4ccccc4)C(=O)C3N2n2cnnc2)cc(OC)c1OC (stereo unspecified)	-0.429 (inactive)
CCCCC=C[C@@H](NC(=O)c1ccccc1)c1ccccc1	-0.598 (inactive)
COc1ccc([Si](C)(C)[C@@H]2[C@@H](CC(=O)N3Cc4ccccc4C[C@H]3CO)O[C@]3(C(=O)N(c4ccccc4)c4ccccc43)[C@H]2C)cc1	-4.81 (inactive)
CCOC(=O)C1=CCC(c2ccccc2)N(S(=O)(=O)c2ccc([N+](=O)[O-])cc2)C1 (stereo unspecified)	-3.61 (inactive)
[N-]=[N+]=NCc1ccccc1[C@@H]1OC(c2ccc(OCCCO)cc2)=N[C@]1(Cc1ccccc1N=[N+]=[N-])C(=O)N1CCCCC1	-1.91 (inactive)
C=CCN1C(=O)[C@]2(O[C@H](CCO)[C@@H]([Si](C)(C)c3ccc(OC)cc3)[C@@H]2C)c2cc(N3C(=O)COc4ccccc43)ccc21	-8.07 (active)

SMILES	z-score
COCCCNC(=O)[C@@]1(c2ccc([N+](=O)[O-])cc2)CC(=O)N(CC23CC4CC(CC(C4)C2)C3)[C@@H]1c1ccc(CO)cc1I	-5.26 (inactive)
CC(C)OC(=O)CC(=O)CC(O)c1ccc([N+](=O)[O-])cc1 (stereo unspecified)	-0.824 (inactive)
CCOC(=O)C1=CCC(c2ccco2)N(S(=O)(=O)c2ccc(C)cc2)C1 (stereo unspecified)	-2.95 (inactive)
[N-]=[N+]=Nc1ccccc1[C@@H]1OC(c2ccc(OCCCO)cc2)=N[C@]1(Cc1ccccc1)C(=O)NCc1ccccc1	-3.97 (inactive)
[N-]=[N+]=NCc1ccccc1C[C@@]1(C(=O)N2CCCCC2)N=C(c2ccc(OCCCO)cc2)O[C@@H]1c1ccccc1CN=[N+]=[N-]	-4.29 (inactive)
O=C1C2C=CC(C(O)c3ccc(I)cc3)N(Nc3ccccc3)C2C(=O)N1c1ccccc1 (stereo unspecified)	-0.167 (inactive)
CC(C)C(=C=CC[C@@H](O)c1cccc(OCCO)c1)C[C@@H](O)c1ccccn1	-0.846 (inactive)
COC(=O)[C@@]1(Cc2ccccc2CN=[N+]=[N-])N=C(c2ccc(OCCCO)cc2)O[C@H]1c1ccccc1	-4.77 (inactive)
CCOC(=O)C[C@H]1[C@H](OC(=O)c2cc3ccccc3oc2=O)[C@@H](NC(=O)c2ccc3ccccc3c2)c2cc(OCCCO)ccc2N1C(=O)Cc1ccc(OC)cc1	-0.361 (inactive)
COC(=O)[C@@]1(Cc2ccc(OC)cc2)[C@H]2c3cc(C(=O)N4CCCC4)n(Cc4cc(C)n(C)n4)c3C[C@H]2CN1C(=O)c1ccccc1	-0.434 (inactive)
C=C(CCCC)C(=O)CC[C@H](OC(C)=O)c1ccc(OCCO)cc1	-7.16 (inactive)
COc1ccc(C(=O)Nc2cccc(CN3C(=O)[C@]4(O[C@H](CCn5cc([C@H](O)c6ccccc6)nn5)[C@@H]([Si](C)(C)c5ccc(OC)cc5)[C@@H]4C)c4ccccc43)c2)cc1	-7.81 (inactive)
COCCOC(=O)N1C(=O)[C@@]2(c3cc(C#CC4=CCCCC4)ccc31)[C@H](C(=O)N1CCCCCCC1)[C@H]1C(=O)O[C@H](c3ccccc3)[C@H](c3ccccc3)N1[C@@H]2c1ccc(OCCO)cc1	-3.96 (inactive)
C=C(CCCC)/C(=C/C[C@H](OC(C)=O)c1ccc(OCCO)cc1)c1cc(C(=O)OC)ccc1OC	-1.03 (inactive)
COc1ccc([Si](C)(C)[C@H]2[C@H](CC(=O)N3CCC[C@H]3CO)O[C@@]3(C(=O)N(Cc4ccc(N5CCC5=O)cc4)c4ccccc43)[C@@H]2C)cc1	-5.51 (inactive)
[N-]=[N+]=NCc1ccccc1[C@@H]1OC(c2ccc(OCCCO)cc2)=N[C@]1(Cc1ccccc1N=[N+]=[N-])C(=O)NCCN1CCOCC1	-3.14 (inactive)
O=C1C[C@@](C(=O)NCC(F)(F)F)(c2ccc([N+](=O)[O-])cc2)[C@@H](c2ccc(CO)cc2)N1CC12CC3CC(CC(C3)C1)C2	-5.79 (inactive)
